# Assay results reported in the supplement of paper PMC6555819.
# How the values were obtained:
# Assay in all cases: PBM binding z-score (relative to random genomic background probes); higher = stronger binding; sequences stand for … in GC…GCGATTGACAGCGTAGAATGAAGG
# [1] = test system: RARb homodimer (NR concentration 270 nM)
# How it was run: (§1)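 Random background probes are the reference for binding z-scores. These scores derive from regression-normalized fluorescence on custom Agilent 4×180K protein-binding microarrays incubated 1 h with ligand-free nuclear receptor dimers. Binding was detected with antibodies against each partner (one per run).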
# [2] = test system: RARg:RXRa (NR concentration 270 nM, RXRa partner concentration 90 nM)
# How it was run: as §1
# [3] = test system: RARg homodimer (NR concentration 270 nM)
# How it was run: as §1
# [4] = test system: RXRa DBDmut IVT, anti-RXR (DBD mutation: RXRa K156A/R161A, NR concentration 90 nM)
# How it was run: as §1
# [5] = test system: RXRa homodimer (NR concentration 180 nM)
# How it was run: as §1
# [6] = test system: THRa:RXRa (NR concentration 90 nM, RXRa partner concentration 90 nM)
# How it was run: as §1
# [7] = test system: THRa homodimer (NR concentration 90 nM)
# How it was run: as §1
# [8] = test system: VDR homodimer (NR concentration 270 nM)
# How it was run: as §1
Sequence,PBM binding z-score [1],PBM binding z-score [2],PBM binding z-score [3],PBM binding z-score [4],PBM binding z-score [5],PBM binding z-score [6],PBM binding z-score [7],PBM binding z-score [8]
AGTACAGGGTCACTAGGCCAGAGTAGGTACGAAT,3.49,5.25,5.26,2.61,5.43,3.41,1.04,2.39
CGTCCAAGGTCCGCAGGTCAGTGAAAGCGACGTG,2.24,1.06,1.49,0.0611,0.267,1.04,0.0358,-0.00185
CCTACTGGGCCAGGAAAGGTCATTGATTCAGTGA,4.32,4.28,3.54,-0.114,4.36,3.44,0.626,1.99
AGAACGAGGGCACGCTGAGTTCATAGCAGAGTAG,2.79,4.31,3.34,3.17,3.08,3.31,0.849,7.01
CCTGCTAGGTCAACGGTCAGCTAAAGCAGCTCGC,3.72,4.6,5.11,2.02,3.13,2.79,0.878,0.529
TAGCCTAGGTCACTGGGCCAGTATAGTACGCATC,3.06,3.92,4.68,0.296,2.8,2.92,0.878,0.192
CGTCCAAGGTCAATGCTGGGTCAGTGAAAGCATT,4.74,7.34,6.47,3.12,4.97,4.28,2.52,2.62
GCAGACAGGTAAAACGCAGGTAACTCAGGGTGGC,0.258,-0.164,-0.43,-0.576,0.223,0.964,-0.354,-0.545
TCTTGCAGATCAAAGGTTAAGAAAGCCGAAGCCT,1.18,1.47,0.521,0.00809,3,1.26,-0.786,-0.402
GCTGCTAGGTCAACTTATGGTCAGCTAAAGCTCG,3.76,5.26,5.44,1.75,3.1,3.33,1.45,0.364
CCTACTGGACCATTCAGAGGTCATTGATCATATG,4.13,3.53,2.94,1.51,3.99,3.04,2.32,4
ATCTATAGGTAAGACTCAGTTCAGTGAAGAACGC,0.556,0.524,0.517,0.507,0.24,0.633,0.24,1.36
CGAACTAGGTCCGAACAGGACAGTGAAGGATGAT,-0.462,-0.22,0.235,0.44,-0.527,0.105,-0.912,-0.155
TCTAGTTGGTCACGGAGGTCACACACGACGGGTA,4.44,4.66,4.79,0.886,4.58,3.61,2.53,3.25
TCTTGTAGATCAAGCAGGTTAAGAACGCCTGAGT,0.231,0.0271,-0.224,0.465,0.465,0.437,-0.161,0.189
CTCGAAAGGTCGTTCTCAGGTGAGTATACCAAAC,2.86,5.28,3.33,3.44,4.39,4.46,1.46,2.59
GCTATTAGTTGTAAGGGCAACCGAATGATTCTCG,1.47,0.411,0.637,0.96,0.441,1.73,1.18,0.507
TTACCAAGGTGAGCTCAGGTCGTTGATCCAACTC,1.03,0.577,0.405,-0.211,0.652,4.12,1.43,0.416
CGAACGAGGGCATGAGTTGATCGCAAATGCCGAT,0.684,1.04,1.28,2.51,0.767,1.04,-0.361,1.79
TCTTGAAGATCAATAGAGGTTAAGAAAGTGCGCT,1.17,0.73,0.205,0.671,1.49,2.53,-0.674,-0.178
TCGAGTAGGTTAGGGGCTTTCAGAATGGCGTCGA,0.146,-0.192,-0.707,0.128,0.00359,-0.109,0.122,-0.301
ATCTCTAGGTAAAGATACTTCAGTGAATGCAAAT,-0.416,0.491,0.669,-0.0244,0.385,0.398,0.038,0.371
AGAATGAGGTTACCAAACATCAGGGAAACGCTTG,0.501,1.92,1.75,1.15,2.56,2.59,0.726,0.159
GCTGCTAGGTCAGTTTGGTCAGCTAACGGGTACG,2.43,2.29,3.29,0.863,0.8,1.36,0.147,0.564
ATTCCAAGGTGATCGTGAGGTCGTTGATACTAAC,1.59,2.23,0.975,0.914,1.4,3.55,2.95,3.2
GTACTAAGGTGAATAGGTCGTTGATGAGTAGGCG,2.3,3.3,1.84,0.451,2.22,3.11,1.66,0.722
GCTAGTTGGTCAGTAAAAAGTCACACACCGGTCG,1.33,0.522,0.701,0.212,0.223,0.00328,-0.343,0.168
TAGCCTAGGTCATGCGGGCCAGTATCGTGTCGGC,2.77,4.03,4.3,0.371,3.1,2.88,1.17,0.528
